Test results as given in the supplement of paper PMC6089552.
The campaign covered roughly 3,200 compounds. About 300 (9.4%) showed activity. The sample holds actives, similar compounds and a random draw of the others, so the mix is not that of the screen.

Test system: A673/TR/shEF
Assay: cell viability (LOESS-normalised, relative to median of negative controls) (log2 ratio); higher = more viable cells (less compound effect), active = hit call of the paper (over 3 MAD below the median)
Settings: treatment time: 72 h
Outline: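 Doxycycline, present or absent from 24 h before compounds, was used to induce EWS-FLI1 shRNA knockdown in A673/TR/shEF Ewing sarcoma cells at 1,500 per well in 384-well plates. Cells then received library compounds at two or more concentrations, or DMSO controls, for three days. Viability was measured by CellTiter-Glo luminescence on an Envision reader, and per-plate LOESS correction, division by the negative-control median and log2 transformation followed.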

[1] = 0.25 µM, library screen: screen1, EWS-FLI1 expression: high (no doxycycline)
[2] = 0.25 µM, library screen: screen1, EWS-FLI1 expression: low (doxycycline-induced shRNA knockdown)
[3] = 2.5 µM, library screen: screen1, EWS-FLI1 expression: high (no doxycycline)
[4] = 2.5 µM, library screen: screen1, EWS-FLI1 expression: low (doxycycline-induced shRNA knockdown)
[5] = 0.103 µM, library screen: screen3, EWS-FLI1 expression: high (no doxycycline)
[6] = 0.103 µM, library screen: screen3, EWS-FLI1 expression: low (doxycycline-induced shRNA knockdown)
[7] = 0.308 µM, library screen: screen3, EWS-FLI1 expression: high (no doxycycline)
[8] = 0.308 µM, library screen: screen3, EWS-FLI1 expression: low (doxycycline-induced shRNA knockdown)
[9] = 0.926 µM, library screen: screen3, EWS-FLI1 expression: high (no doxycycline)
[10] = 0.926 µM, library screen: screen3, EWS-FLI1 expression: low (doxycycline-induced shRNA knockdown)
[11] = 2.8 µM, library screen: screen3, EWS-FLI1 expression: high (no doxycycline)
[12] = 2.8 µM, library screen: screen3, EWS-FLI1 expression: low (doxycycline-induced shRNA knockdown)
[13] = 8.3 µM, library screen: screen3, EWS-FLI1 expression: high (no doxycycline)
[14] = 8.3 µM, library screen: screen3, EWS-FLI1 expression: low (doxycycline-induced shRNA knockdown)
[15] = 25 µM, library screen: screen3, EWS-FLI1 expression: high (no doxycycline)
[16] = 25 µM, library screen: screen3, EWS-FLI1 expression: low (doxycycline-induced shRNA knockdown)
[17] = 0.25 µM, library screen: screen2, EWS-FLI1 expression: high (no doxycycline)
[18] = 0.25 µM, library screen: screen2, EWS-FLI1 expression: low (doxycycline-induced shRNA knockdown)
[19] = 2.5 µM, library screen: screen2, EWS-FLI1 expression: high (no doxycycline)
[20] = 2.5 µM, library screen: screen2, EWS-FLI1 expression: low (doxycycline-induced shRNA knockdown)

Measured: cell viability (log2)

CSCCC(NC=O)C(=O)NC(CC(C)C)C(=O)NC(Cc1ccccc1)C(=O)O (centres undefined)
inactive: [1] 0.0125 | [2] 0.0891 | [3] 0.0974 | [4] 0.0808

Cn1cncc1[C@@](N)(c1ccc(Cl)cc1)c1ccc2c(c1)c(-c1cccc(Cl)c1)cc(=O)n2C
inactive: [5] -0.139 | [6] -0.0373 | [8] -0.0603 | [10] -0.0604
active: [7] -0.29 | [9] -0.324 | [11] -0.403 | [12] -0.128 | [13] -0.472 | [14] -0.135 | [15] -0.511 | [16] -0.303

COc1ccccc1C1NC(=S)NC(C)=C1C(=O)Nc1cccc(Cl)c1 (centres undefined)
inactive: [1] 0.0961 | [2] 0.101 | [3] 0.0795 | [4] 0.0861

O=C(O)C(O)C(O)(Cc1ccc(O)cc1)C(=O)O (centres undefined)
inactive: [1] 0.147 | [2] 0.0709 | [3] 0.147 | [4] 0.089

C[C@@H]1CC[C@@]2(OC1)O[C@H]1C[C@H]3[C@@H]4CC[C@H]5C[C@@H](O)CC[C@]5(C)[C@H]4C[C@@H](O)[C@]3(C)[C@H]1[C@@H]2C
inactive: [1] 0.0822 | [2] 0.0668 | [3] 0.111 | [4] 0.136

COc1ccccc1C=CC(=O)O
inactive: [1] 0.0113 | [2] -0.0457 | [3] 0.102 | [4] 0.0515

CN(C)c1ccc(C(=C2C=CC(=[N+](C)C)C=C2)c2ccc(N(C)C)cc2)cc1
active: [11] -0.295 | [12] -0.547 | [13] -2.54 | [14] -1.19 | [15] -4.26 | [16] -1.87
inactive: [5] 0.0956 | [6] -0.0594 | [1] 0.105 | [2] 0.00922 | [7] 0.0542 | [8] 0.0588 | [9] 0.098 | [10] 0.0226 | [3] 0.0691 | [4] 0.106

O=C1C=CC(=C(c2ccc(O)cc2)c2ccc(O)cc2)C=C1
inactive: [1] 0.083 | [2] 0.0465 | [3] 0.0975 | [4] 0.0767

COc1ccc(-c2cc(=O)c3c(OC)cc(OC)cc3o2)cc1
inactive: [1] 0.0279 | [2] 0.0681 | [3] 0.0807 | [4] 0.22

CC(=O)Oc1cc(C)c2c(c1C(OC(C)=O)OC(C)=O)Oc1c(c(C)c(OC(C)=O)c3c1C(OC(C)=O)OC3=O)OC2=O (centres undefined)
inactive: [1] 0.0407 | [2] 0.0968 | [3] 0.0425 | [4] 0.133

CC1(C)CC[C@]2(C)CC[C@]3(C)C(=CC[C@@H]4[C@@]5(C)CC[C@H](O)C(C)(C)[C@@H]5CC[C@]43C)[C@@H]2C1
inactive: [1] 0.0903 | [2] 0.0065 | [3] 0.1 | [4] 0.118

COC1=C[C@@H](C)[C@@H]2C[C@H]3OC(=O)C[C@H]4C(C)=C(OC)C(=O)[C@H]([C@@]2(C)C1=O)[C@@]34C
inactive: [1] 0.0742 | [2] 0.006 | [3] 0.146 | [4] 0.0264

Cc1ccc(C(=O)Nc2ccc(CN3CCN(C)CC3)c(C(F)(F)F)c2)cc1C#Cc1cnc2cccnn12
active: [9] -0.202 | [11] -0.252 | [13] -0.655 | [14] -0.442 | [15] -1.59 | [16] -1.35
inactive: [5] -0.0141 | [6] 0.111 | [7] -0.0138 | [8] 0.169 | [12] 0.093
0.218: [10]

CC(C)c1c(O)ccc2c1CCC1[C@@](C)(C(=O)O)CCC[C@]21C (some centres undefined)
inactive: [1] 0.0397 | [2] 0.152 | [3] 0.0988 | [4] 0.234

C=C(C)/C=C1/C=CC(=O)C(C)=C1
inactive: [1] 0.0888 | [2] 0.0664 | [3] 0.0231 | [4] 0.158

CCCSc1ccc2nc(NC(=O)OC)[nH]c2c1
active: [1] -0.206 | [3] -1.99 | [4] -1.04 | [11] -0.524 | [13] -1.81 | [14] -0.886 | 25 µM, library screen: screen2, EWS-FLI1 expression: high (no doxycycline) -1.74 | 25 µM, library screen: screen2, EWS-FLI1 expression: low (doxycycline-induced shRNA knockdown) -0.157 | [15] -2.99 | [16] -1.16
inactive: 0.025 µM, library screen: screen2, EWS-FLI1 expression: high (no doxycycline) 0.0864 | 0.025 µM, library screen: screen2, EWS-FLI1 expression: low (doxycycline-induced shRNA knockdown) 0.0115 | [5] 0.197 | [6] -0.0327 | [2] -0.0499 | [17] 0.0348 | [18] 0.051 | [7] 0.0506 | [8] 0.123 | [9] 0.0609 | [10] 0.0788 | [19] 0.158 | [20] 0.0631 | [12] 0.00738

CCCOc1ccc2nc(NC(=O)OC)[nH]c2c1
active: [3] -0.659
inactive: [1] 0.0532 | [2] 0.106 | [4] -0.0137

CCCCOc1ccc(CC(=O)NO)cc1
inactive: [1] 0.0397 | [2] 0.0519 | [3] 0.124 | [4] 0.116

O=c1cccc2c([C@H]3Oc4cc(O)cc(O)c4C[C@H]3O)cc(O)c(O)c2c1O
inactive: [1] 0.06 | [2] 0.00163 | [3] 0.108 | [4] 0.0999

N#C/C(=C\c1cc(Cl)cc(Cl)c1)c1cccnc1
inactive: 0.025 µM, library screen: screen1, EWS-FLI1 expression: high (no doxycycline) 0.0512 | 0.025 µM, library screen: screen1, EWS-FLI1 expression: low (doxycycline-induced shRNA knockdown) 0.0254 | [1] 0.126 | [2] 0.0849 | [3] 0.0839 | [4] 0.0837 | 25 µM, library screen: screen1, EWS-FLI1 expression: high (no doxycycline) -0.0133 | 25 µM, library screen: screen1, EWS-FLI1 expression: low (doxycycline-induced shRNA knockdown) 0.21

CC(C)c1ccc2c(c1)CC[C@@]1(C)[C@](C)(C(N)=O)CCC[C@]21C
inactive: [1] 0.0259 | [2] 0.0473 | [3] 0.108 | [4] 0.0563

CC(=O)O[C@H]1CC[C@@]2(C)C(CC[C@]3(C)C2CC=C2C4CC(C)(C)CC[C@]4(C)CCC23C)C1(C)C (some centres undefined)
inactive: [1] 0.05 | [2] 0.112 | [3] 0.0854 | [4] 0.111

COc1ccc(OC)c(CN2CCN(Cc3ccc(OC)c(OC)c3)CC2)c1
inactive: [1] 0.114 | [2] 0.0365 | [3] 0.174 | [4] 0.0479

COc1ccc(OC)c(CN2CCN(Cc3ccccc3OC)CC2)c1
inactive: [1] 0.101 | [2] 0.0584 | [3] 0.0952 | [4] 0.0149

COc1ccc(OC)c(CN2CCN(Cc3cc(OC)c(OC)cc3OC)CC2)c1
inactive: [2] 0.113 | [3] 0.0261 | [4] -0.0111
active: [1] -0.103

COc1ccc(CN2CCN(Cc3ccc(OC)c(OC)c3OC)CC2)c(OC)c1
inactive: [1] 0.0664 | [2] 0.0443 | [3] 0.0638 | [4] 0.0995

Cc1ccc(S(=O)(=O)N[C@@H](Cc2ccccc2)C(=O)CCl)cc1
inactive: [17] 0.00163 | [18] 0.0223 | [19] 0.0887 | [20] 0.111

O=C(N[C@@H](Cc1ccccc1)C(=O)CCl)OCc1ccccc1
inactive: [17] 0.163 | [18] 0.156 | [20] 0.0216
active: [19] -0.218

CC(C)[C@H](NC(=O)OCc1ccccc1)C(=O)N[C@H](C=O)Cc1ccccc1
inactive: [17] 0.0586 | [18] 0.0917 | [19] 0.108 | [20] 0.155

C[N+]1(C)[C@@H]2CC(OC(=O)C(O)(c3cccs3)c3cccs3)C[C@H]1[C@@H]1O[C@@H]12 (some centres undefined)
inactive: [5] -0.0419 | [6] -0.0363 | [7] -0.000855 | [8] 0.0413 | [9] 0.0247 | [10] 0.0262 | [11] 0.0531 | [12] 0.0434 | [13] 0.0573 | [14] 0.11 | [15] 0.0805 | [16] 0.115

Cc1occc(=O)c1C=CO
inactive: [1] 0.064 | [2] 0.0191 | [3] 0.188 | [4] 0.0363

CC1(C)S[C@@H]2[C@H](NC(=O)C(C(=O)O)c3ccccc3)C(=O)N2[C@H]1C(=O)O (some centres undefined)
inactive: [1] 0.137 | [2] 0.0878 | [3] 0.243 | [4] 0.131

CC1(C)S[C@@H]2[C@H](NC(=O)[C@H](N)c3ccccc3)C(=O)N2[C@H]1C(=O)O
inactive: [1] 0.0882 | [2] 0.14 | [3] 0.142 | [4] 0.206

CC1(C)S[C@@H]2[C@H](NC(=O)[C@H](N)c3ccc(O)cc3)C(=O)N2[C@H]1C(=O)O
active: [15] -0.676
inactive: [5] 0.0884 | [6] 0.104 | [1] 0.0883 | [2] 0.0656 | [7] -0.0334 | [8] 0.0742 | [9] 0.0733 | [10] 0.103 | [3] 0.14 | [4] 0.178 | [11] -0.017 | [12] 0.0291 | [13] 0.0293 | [14] 0.106 | [16] -0.0237

CC(=O)N1CCC[C@H]1C(=O)O
inactive: [1] 0.138 | [2] 0.0212 | [3] 0.184 | [4] 0.0486

C=C1c2cc(OC)ccc2NC(=O)N1c1ccccc1
inactive: [1] 0.0622 | [2] 0.09 | [3] 0.104 | [4] 0.0838

CC(C)NC[C@H](O)c1ccc(O)c(O)c1
inactive: [17] 0.15 | [18] 0.0965 | [19] 0.0541 | [20] 0.0273

COC(=O)C[C@H]1C(C)(C)[C@@H](OC(C)=O)[C@@H]2CC3=C4CC(=O)O[C@@H](c5ccoc5)[C@]4(C)CC[C@@H]3[C@@]1(C)C2=O
inactive: [1] 0.0358 | [2] 0.0144 | [3] 0.0778 | [4] 0.108
